Experimental data: PubChem BioAssay AID504832 (National Center for Advancing Translational Sciences (NCATS), 2011)
Screen size: about 310,000 compounds; about 18,000 (5.8%) were called active. About 22% were inconclusive and are not listed. This is one part of a sample in which actives are shown more often than they occur. Calls come from the whole dose curve; as a rule, active = well fitted inhibition curve with a large enough effect; inconclusive = small, poorly fitted or top-dose-only effect, or another doubt; inactive = no such curve, though single readings can be large or run the other way.

Test: Primary qHTS for delayed death inhibitors of the malarial parasite plastid, 48 hour incubation
Conditions: P. falciparum luciferase growth in erythrocytes; series mostly up to 28.7 µM; activity change, negative = inhibition: at the top concentration
Excerpt: The goal of this screen is to discover new antimalarial compounds that act by inhibiting the development of the apicoplast in the malarial parasite Plasmodium falciparum. The biochemical processes that make this organelle essential for erythrocytic stage parasites are not well understood. However, antibiotics such as azithromycin and tetracycline, which target the apicoplast translational machinery, have a potent antimalarial effect.
We have developed a cell-based assay that measures parasite growth based on the expression of an integrated copy of a firefly luciferase reporter. To detect small molecules that cause this "delayed death" phenotype, erythrocytes infected with the luciferase-expressing parasites were incubated with compounds for either one or two generations, corresponding to 48 and 96 hours, respectively. Compounds that inhibit parasite growth in the second generation, but not the first, should be enriched in antimalarials that target the apicoplast. Growth inhibition is detected by a decrease in luciferase activity.
Assay Provider: David Fidock and Eric Ekland, Columbia University
Keywords: NIH Roadmap, MLPCN, MLI, MLSMR, qHTS, NCGC, qHTS, malaria, luciferase, viability
Four microliters of culture medium (RPMI 1640 with 0.5% w/v Albumax (GIBCO), 24 mM sodium bicarbonate and 10 ug/mL gentamycin) were dispensed by a Multi-drop Combi into white solid 1536-well plates (Grenier) and 23 nL compound was added by a pin tool. Four microliters of infected erythrocytes (2% hematocrit, 0.1% parasitemia final concentration) in culture medium were dispensed and the plates incubated for 48 hours at 37 C in 5% CO2. Two microliters of luciferase detection reagent was added and luminescence was detected by a ViewLux (PerkinElmer) reader.
% is set by controls: 0 for no effect and ±100 for the full control effect; potency is the fitted concentration of half-maximal effect.

| SMILES | activity change, negative = inhibition | Potency |
| --- | --- | --- |
| O=[N+]([O-])c1ccc2c(c1)Nc1nc3ccccc3nc1N2 | 129% (inactive) |  |
| NS(=O)(=O)c1ccc(CCNC(=O)COC(=O)COc2cccc(C(F)(F)F)c2)cc1 | -11.2% (inactive) |  |
| Cc1cc2c(cc1C)NC(c1ccccn1)C1=C(CC(C)(C)CC1=O)N2 (configuration not stated) |  | 10.4 µM (active) |
| CC(=O)CC[C@@H](C)O[C@@H]1OC(C)[C@H](O)CC1O (some centres not stated) | 13.5% (inactive) |  |
| CC(=O)Nc1ccc(-c2csc(NC(=O)Nc3ccccc3)n2)cc1 | -5.54% (inactive) |  |
| CCOC(=O)c1cc(Sc2ccccc2N)cc(C(=O)OCC)n1 |  | 0.147 µM (active) |
| O=C(Cc1ccc(Cl)cc1)NC1CCS(=O)(=O)C1 (configuration not stated) | -17.3% (inactive) |  |
| COCCNc1nc(N)c([N+](=O)[O-])c(NCCO)n1 | 13.3% (inactive) |  |
| CCC1CCCCN1CCCNC(=O)c1cc2c(Cl)nc3ccccc3c2s1 (configuration not stated) |  | 11.7 µM (active) |
| CCCCN(C(=O)CCNC(=O)NC12CC3CC(CC(C3)C1)C2)c1c(N)n(CCCC)c(=O)[nH]c1=O |  | 13.1 µM (active) |
| COC(=O)c1ccc(C23CC4(C2)[C@H](CN(Cc2cccnc2)[C@@H]4c2ccccc2)C3c2ccc(Cl)nc2)cc1 (some centres not stated) |  | 10.4 µM (active) |
| CCOC(=O)c1cccc(NC(=O)C2CCN(c3ncnc4c3nc3n4CCCCC3)CC2)c1 | -24.5% (inactive) |  |
| O=C(NCc1nnc(SCC(=O)N2CCCCCC2)o1)c1ccc(F)cc1 | -11.3% (inactive) |  |
| CCCc1nc2ccccc2c(=O)n1/N=C/c1ccc(O)c(O)c1 | 0% (inactive) |  |
| CCOc1ccc(S(=O)(=O)N2CCCCC2)cc1NC(=O)CN1CCCC1c1cccs1 (configuration not stated) |  | 4.65 µM (active) |
| CCN(c1ccccc1)S(=O)(=O)c1cc2c(cc1C)n(C)c(=O)c(=O)n2C | 19.7% (inactive) |  |
| Cc1ccc(C(=O)N2CCC(n3nccc3NC(=O)Nc3cccc(F)c3)CC2)cn1 | 7.73% (inactive) |  |
| CC(=O)Nc1ccc(NC(=O)COc2ccc(-c3ccccc3)cc2)cc1 | 4.83% (inactive) |  |
| CC(C)(C)NC(=O)NCc1ccco1 | 13.8% (inactive) |  |
| Cc1ccc(C(C(=O)NCC2CCCO2)N(C(=O)c2snc(C(N)=O)c2N)c2ccc(C(C)C)cc2)o1 (configuration not stated) |  | 9.28 µM (active) |
| CC(C)CC(=O)Nc1nnc(S(=O)(=O)N(C)c2ccc(Cl)cc2)s1 | 6.02% (inactive) |  |
| COC(=O)c1ccc([C@@H](O)[C@H](C)C(=O)CC(=O)OC(C)(C)C)cc1 | -15% (inactive) |  |
| O=C(Nc1ccccc1C(=O)N1CCCCC1)c1ccco1 | 19.7% (inactive) |  |
| Cc1ccc(C(c2nnnn2C(C)(C)C)N2CCc3ccccc3C2)cc1 (configuration not stated) | 3.97% (inactive) |  |
| O=S(=O)(c1ccccc1)c1nc(Cc2ccccc2)oc1N1CCOCC1 | 2.87% (inactive) |  |
| CCCCC(=O)Nc1c2c(nn1-c1ccc([N+](=O)[O-])cc1)CS(=O)(=O)C2 | 11.6% (inactive) |  |

| SMILES | activity change, negative = inhibition | Potency |
| --- | --- | --- |
| O=C(CN1CCN(S(=O)(=O)c2ccc(F)cc2)CC1)Nc1ccccc1F | -3.52% (inactive) |  |
| COc1cc(NS(=O)(=O)c2ccccc2)ccc1-n1nc(C)cc1C | -2.42% (inactive) |  |
| COc1ccc(C(=O)n2nc(C)c(Br)c2C)cc1OC | 43.6% (inactive) |  |
| O=C(CC1CCCCC1)Nc1c2c(nn1-c1ccc(F)cc1)CS(=O)(=O)C2 | -10.4% (inactive) |  |
| CCCN(CC(=O)Nc1ccccc1C)C(=O)c1cc(=O)[nH]c2ccccc12 | 17.1% (inactive) |  |
| C[C@H](NC(=O)OC(C)(C)C)c1nnc(SCC(=O)Nc2ccc(Br)cc2)o1 | -5.28% (inactive) |  |
| O=C(NC1CCN(S(=O)(=O)c2ccc(F)cc2)CC1)c1ccccc1 | -8.27% (inactive) |  |
| CCc1cccc(NC(=O)COC(=O)c2cc(=O)c3ccccc3o2)c1 | 22.4% (inactive) |  |
| CN(CCc1ccccn1)C(=O)c1ccc(OC2CCN(Cc3ccccn3)CC2)cc1 | 0.5% (inactive) |  |
| COc1cccc(-c2ccc3c(c2)S(=O)(=O)c2cccc(C(=O)O)c2C3=O)c1OC | 22.2% (inactive) |  |
| CC1CCCCN1CCCNC(=O)Cn1ncc2c([nH]c3ccccc32)c1=O (configuration not stated) | 33.3% (inactive) |  |
| COC(=O)c1ccc(NS(=O)(=O)c2cc3c4c(c2)C(C)C(=O)N4CCC3)cc1 (configuration not stated) | 3.26% (inactive) |  |
| Cc1ccc(N(CC(=O)NCC2CCCO2)C(=O)CNS(=O)(=O)c2ccc(Cl)cc2)cc1 (configuration not stated) | 6.36% (inactive) |  |
| C=CCOc1ccc(C(=O)Nc2ccccc2C(=O)N2CCCC2)cc1 | -4.59% (inactive) |  |
| Cc1nonc1NC(=O)c1oc2ccccc2c1C |  | 9.28 µM (active) |
| Cc1nc2nc(SCC(=O)Nc3cccc(F)c3)[nH]c2cc1Br | 39.1% (inactive) |  |
| COc1ccc(CNC(=O)CN2C(=O)NC3(CCCc4sccc43)C2=O)cc1 (configuration not stated) | -0.331% (inactive) |  |
| CCC(C)[C@H](NC(=O)N1c2ccccc2NC(=O)[C@@H]1C(C)C)C(=O)N[C@@H](Cc1ccccc1)C(=O)O (some centres not stated) | 53% (inactive) |  |
| Cc1c(CCC(=O)O)c(=O)oc2cc(OCc3ccc(Br)cc3)ccc12 | -9.71% (inactive) |  |
| CCSc1nc2sc3c(c2c(=O)[nH]1)CC(C)(C)OC3 | -4.53% (inactive) |  |
| CN(C(=O)c1cccc([N+](=O)[O-])c1)c1ccccc1C(=O)NCc1ccccc1 | 13.1% (inactive) |  |
| OC(CNCC1CCCO1)Cn1c2ccc(Br)cc2c2cc(Br)ccc21 (configuration not stated) |  | 0.586 µM (active) |
| Cc1c(Cl)cccc1NC(=O)CSc1ccc(-c2cccnc2)nn1 | 2.52% (inactive) |  |
| CCOc1ccc(N(CC(=O)NCC2CCCO2)S(=O)(=O)c2ccc(C)cc2)cc1 (configuration not stated) | 19.1% (inactive) |  |
| Cc1[nH]c(C)c(S(=O)(=O)N2CCN(c3cccc(C(F)(F)F)c3)CC2)c1C(=O)N1CCCC1 | 0.0799% (inactive) |  |
| O=C(NCCN1CCOCC1)/C(=C/c1ccc(F)cc1)NC(=O)c1ccccc1 | 15.1% (inactive) |  |
